Set-up in all cases: species or system human, MV4-11 + K-562 + COLO205 + SK-N-BE2 + OVCAR-8
One assay has as its system EGFR. The settings on record: read-out: apparent Kd, compound concentrations: 100 nM and 1000 nM (sheet 'Samples'), n = 1.
Another assay has as its system EPHA1. The settings on record: read-out: apparent Kd, compound concentrations: 100 nM and 1000 nM (sheet 'Samples'), n = 1.
Another assay concerns EPHA2. The conditions noted are these: read-out: apparent Kd; compound concentrations: 100 nM and 1000 nM (sheet 'Samples'), CATDS: 6.7925989209778895E-2; n = 1.
Another assay concerns EPHA4. The conditions noted are these: read-out: apparent Kd; compound concentrations: 100 nM and 1000 nM (sheet 'Samples'), CATDS: 7.2128070641764394E-2; n = 1.
The test system of a further assay is EPHA5. The conditions noted are these: read-out: apparent Kd; compound concentrations: 100 nM and 1000 nM (sheet 'Samples'), CATDS: 6.7106289127757499E-2; n = 1.
The next assay relates to EPHA7. The settings on record: read-out: apparent Kd; compound concentrations: 100 nM and 1000 nM (sheet 'Samples'), CATDS: 5.7157289588894301E-2; n = 1.
In a further assay the test system is EPHB2. The settings on record: read-out: apparent Kd; compound concentrations: 100 nM and 1000 nM (sheet 'Samples'), CATDS: 6.4850076698592204E-2; n = 1.
The next assay deals with EPHB4. The settings on record: read-out: apparent Kd, compound concentrations: 100 nM and 1000 nM (sheet 'Samples'), n = 1.
The next assay relates to FLT4. The settings on record: read-out: apparent Kd; compound concentrations: 100 nM and 1000 nM (sheet 'Samples'), CATDS: 5.9092612801250499E-2; n = 1.
Another assay concerns MAPK14. The conditions noted are these: read-out: apparent Kd; compound concentrations: 100 nM and 1000 nM (sheet 'Samples'), CATDS: 5.8794914903048702E-2; n = 1.
The test system of a further assay is MAPKAPK2. The settings on record: read-out: apparent Kd, compound concentrations: 100 nM and 1000 nM (sheet 'Samples'), n = 1.
For the next assay, the system named is NNT. The settings on record: read-out: apparent Kd; compound concentrations: 100 nM and 1000 nM (sheet 'Samples'), CATDS: 5.7006998713096203E-2; n = 1.
Another assay has as its system RET. The conditions noted are these: read-out: apparent Kd, compound concentrations: 100 nM and 1000 nM (sheet 'Samples'), n = 1.
The next assay has as its system PIK3CD. The settings on record: read-out: apparent Kd, n = 1.
The test system of a further assay is NQO1. The settings on record: read-out: apparent Kd, n = 1.
A further assay relates to RIPK2. The settings on record: read-out: apparent Kd, compound concentrations: 100 nM and 1000 nM (sheet 'Samples'), n = 1.
The test system of the next assay is GAK. The conditions noted are these: read-out: apparent Kd; compound concentrations: 100 nM and 1000 nM (sheet 'Samples'), CATDS: 7.6130935509039099E-2; n = 1.
The subject of a further assay is PIK3CA. The conditions noted are these: read-out: apparent Kd; compound concentrations: 100 nM and 1000 nM (sheet 'Samples'), CATDS: 0.12114887477335; n = 1.
The subject of the next assay is PIK3CG. The settings on record: read-out: apparent Kd; compound concentrations: 100 nM and 1000 nM (sheet 'Samples'), CATDS: 8.4802846120227496E-2; n = 1.
The test system of a further assay is RIPK3. The settings on record: read-out: apparent Kd; compound concentrations: 100 nM and 1000 nM (sheet 'Samples'), CATDS: 8.3491494498952795E-2; n = 1.
A further assay concerns EPHB6. The settings on record: read-out: apparent Kd; compound concentrations: 100 nM and 1000 nM (sheet 'Samples'), CATDS: 0.25930053020636601; n = 1.
A further assay deals with ERBB3. The conditions noted are these: read-out: apparent Kd; compound concentrations: 100 nM and 1000 nM (sheet 'Samples'), CATDS: 0.19609805104920999; n = 1.
For a further assay, the system named is MAP4K5. The conditions noted are these: read-out: apparent Kd; compound concentrations: 100 nM and 1000 nM (sheet 'Samples'), CATDS: 0.26674698552626502; n = 1.
Another assay relates to NLK. The conditions noted are these: read-out: apparent Kd; compound concentrations: 100 nM and 1000 nM (sheet 'Samples'), CATDS: 0.30347996318959403; n = 1.
In the next assay the test system is FECH. The settings on record: read-out: apparent Kd; compound concentrations:100 nM and 1000 nM (sheet 'Samples'); n = 1.
Another assay concerns IARS. The settings on record: read-out: apparent Kd; compound concentrations:100 nM and 1000 nM (sheet 'Samples'); n = 1.
Another assay has as its system PLK1. The conditions noted are these: read-out: apparent Kd; compound concentrations:100 nM and 1000 nM (sheet 'Samples'); n = 1.
Setting [1] is: compound concentrations:100 nM and 1000 nM (sheet 'Samples').

SMILES strings stand for the structures. Like-named read-outs stand apart in the source and are kept apart here.

Turning to `COc1cc2ncnc(Nc3cccc(Cl)c3F)c2cc1O[C@H]1CC[C@H]([C@@H]2NCCNC2=O)CC1` [BI00133844], the potency estimated from few doses is 15.4 nM with EGFR (CATDS: 0.60963151876595101); 403 nM in the assay on EPHA1 (CATDS: 0.101565778514596); 1060 nM in the assay with EPHA2; 898 nM with EPHA4; 1090 nM with EPHA5; 1800 nM in the assay with EPHA7. Besides, the potency estimated from few doses in the assay on EPHB2 was 1200 nM; with EPHB4 (CATDS: 0.111344717085302), 332 nM; in the assay with FLT4, 1600 nM; in the assay with MAPK14, 1630 nM; in the assay with MAPKAPK2 (CATDS: 6.3284106262713205E-2), 1290 nM; in the assay on NNT it was 1810 nM. In addition, in the assay on RET (CATDS: 0.20598352545457299), the potency estimated from few doses was 99 nM.

On to `Cl.O=S(=O)(c1cccc(F)c1)c1ccc(Nc2ncnc3cc(Br)sc23)cc1Cl` [GSK306886A], for which the potency estimated from few doses with EGFR (CATDS: 0.33527903035184697) was 1350 nM; with PIK3CD (compound concentrations: 100 nM and 1000 nM (sheet 'Samples'), CATDS: 0.982888258017659) it was 11.9 nM.

As to `CN(C)C(=O)O[C@@H]1CN[C@@H](C#Cc2cc3ncnc(Nc4ccc(OCc5cccc(F)c5)c(Cl)c4)c3s2)C1` [GSK238063A], the potency estimated from few doses in the assay with EGFR (CATDS: 0.84282841422731203) is 175 nM; with NQO1 (compound concentrations: 100 nM and 1000 nM (sheet 'Samples'), CATDS: 0.35542679551124801) it was 1700 nM.

As to `Cn1cncc1-c1cc2c(Nc3ccc(OCc4ccccc4)cc3)ncnc2cn1` [GW281179X], the potency estimated from few doses with EGFR (CATDS: 0.48641322117949298) is 124 nM; in the assay with RIPK2 (CATDS: 0.514367617378505) it was 111 nM.

Regarding `COc1cc2ncnc(Nc3ccc(C)c(O)c3)c2cc1OC.Cl` [GW410563A], the values for the potency estimated from few doses with EGFR (CATDS: 0.29565759118255602), with RET (CATDS: 0.33989373739411199) and in the assay on RIPK2 (CATDS: 0.37374612171419203) were 439 nM, 326 nM and 272 nM, respectively.

For `CS(=O)(=O)CCNCc1coc(-c2ccc3ncnc(Nc4ccc(OCc5ccccc5)cc4)c3c2)c1` [GW566221B], the figures for the potency estimated from few doses with EGFR (CATDS: 0.90978509927548601) and in the assay with RIPK2 (CATDS: 0.34472781375122202) were 43.8 nM and 839 nM, respectively.

On to `COc1cc2ncnc(Nc3ccc(F)c(Cl)c3)c2cc1O[C@H]1CC[C@H](N)CC1` [BIBW3133BS], for which the potency estimated from few doses with EGFR (CATDS: 0.31081219561231099) was 48.6 nM; in the assay on EPHA1 (CATDS: 8.4373240562764601E-2), 670 nM; in the assay with EPHB4 (CATDS: 9.3319537671251104E-2), 508 nM; in the assay with GAK, 922 nM; with MAPKAPK2 (CATDS: 6.9663188807488702E-2), 1270 nM; in the assay on PIK3CA, 273 nM. In addition, the potency estimated from few doses in the assay with PIK3CD (compound concentrations: 100 nM and 1000 nM (sheet 'Samples'), CATDS: 0.31843258690153697) was 46.8 nM; in the assay on PIK3CG it was 660 nM; in the assay on RIPK2 (CATDS: 8.6500761240037902E-2), 624 nM; in the assay with RIPK3, 691 nM.

Turning to `Nc1ncc(-c2ccncc2)c2scc(-c3ccc4c(c3)CCN4C(=O)Cc3ccccc3)c12` [GSK2592465A], the potency estimated from few doses in the assay with EPHB6 was 885 nM; with ERBB3 it was 1700 nM; with MAP4K5, 837 nM; in the assay with NLK, 660 nM.

With `Nc1ccc(C#Cc2cncnc2Nc2ccc(OCc3cccc(F)c3)c(Cl)c2)cc1` [GW659893X], in the assay on EGFR (CATDS: 1), the potency estimated from few doses is 404 nM.

With `COc1cc2ncn(-c3cc(OCc4ccc(S(C)(=O)=O)cc4)c(C(N)=O)s3)c2cc1OC` [GW869979X], the potency estimated from few doses in the assay with FECH was 2080 nM; in the assay with IARS, 2020 nM; in the assay with NQO1 (setting [1]), 2010 nM; in the assay with PIK3CD (setting [1]), 120 nM; in the assay on PLK1, 1110 nM.

The record behind these values is paper PMC11062922 (Nature Chemical Biology, 2023).
